Measurements taken from the supplement of paper PMC10338343.
± gives the standard deviation. The full ranking holds about 8,200 sequences; the median of “pre-steady-state target cleavage rate” is about 0.024, and the highest 2% start at about 1.3. The entries come from a sample that favours the highest values as a whole.

System: MIWI (PIWIL1) piRISC loaded with L1MC piRNA (30 nt)
Assay: pre-steady-state target cleavage rate (min^-1); MIWI and MILI are mouse PIWI proteins and EfPiwi is from a freshwater sponge; tags in brackets are library labels; higher = faster piRNA-guided slicing of the target
Conditions: guide: L1MC piRNA 5'p-UAACUAAAUACUAUGCAAGCUGUAGGUCCU
How it was run: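 Cleave-'n-Seq reactions paired 0.1 nM transcribed, DNA-blocked target RNA library with 1 nM active affinity-purified piRISC holding one synthetic guide, plus or minus 500 nM GTSF1 partner protein, in HEPES–potassium acetate buffer at 33 °C for 0–8 or 0–960 min. After sequencing of uncleaved targets and normalisation to depth and weakly complementary targets, the pre-steady-state cleavage rate was taken from a burst-and-steady-state fit. Three trials were pooled, and k3 was capped at 0.0001 min^-1.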

[1] = auxiliary factor: 500 nM mouse GTSF1
[2] = auxiliary factor: none (no GTSF1)

Sequence | pre-steady-state target cleavage rate [1] | pre-steady-state target cleavage rate [2]
UGUGACCUACAGCUUGCAUAGUAUUUAGUUA | 1.45 ± 0.063 | 0.0959 ± 0.018
UCGACCUACAGCUUGCCUAGUAUUUAGUUA | 1.14 ± 0.046 | 0.0457 ± 0.0085
UGGACCUAUAGCUUGCAUAGUAUUUAGUUA | 1.23 ± 0.054 | 0.0564 ± 0.011
UGGACCUACAGCUUGCAUAGUAUUAAGUAA | 0.335 ± 0.037 | 0.0164 ± 0.0052
UCCACCUACAGCUUGGAUAGUAUUUAGUUA | 1.44 ± 0.056 | 0.0469 ± 0.0082
UCGACGUACAGCUUGCAAAGUAUUUAGUUA | 1.26 ± 0.043 | 0.0364 ± 0.0077
UCCUGGAUGAGCUUGCUUAGAAUUUAGUUA | 0.0359 ± 0.0063 | 0.00574 ± 0.0024
UCCACCUUACAGCUUGCAUAGUAUUUAGUUA | 1.03 ± 0.043 | 0.0654 ± 0.013
UCCACCAACAGCUUGCUUAGUAUUUAGUUA | 1.31 ± 0.061 | 0.026 ± 0.0061
UGGACGUACAGCUUGCAAAGUAUUUAGUUA | 1.3 ± 0.045 | 0.0558 ± 0.0096
UCCUGCUUGUGCUUGCAUAGUAUUUAGUAA | 0.133 ± 0.019 | 0.0144 ± 0.0036
UCCUGCUACAGCUUGGAUAGUAUUUAGUUA | 1.29 ± 0.12 | 0.0507 ± 0.0096
UCGACCAACAGCUUGCUUAGUAUUUAGUUA | 1.47 ± 0.05 | 0.0416 ± 0.0081
UCGAGCUACAGCAUGCAUAGUAUUUAGUUA | 1.19 ± 0.054 | 0.0332 ± 0.0062
AGGAGCUACAGCUUGCAUAGUAUUUAGUUA | 1.42 ± 0.055 | 0.0984 ± 0.016
UCCACCUACAGCUUGCAUAGUAUUUAGGUUA | 0.409 ± 0.062 | 0.0153 ± 0.0045
UGGACCUACAGCUUGCAUAGUUAAUAGAAA | 0.0323 ± 0.01 | 
UCCACCUACGGCUUGCAUAGUAUUUAGUUA | 0.921 ± 0.074 | 0.0494 ± 0.01
UCGACCUACACCUUGCAUAGAAUUUAGUUA | 0.395 ± 0.07 | 0.0128 ± 0.0024

Sequence | pre-steady-state target cleavage rate [1] | pre-steady-state target cleavage rate [2]
UCCACGUACAGCUUGCAUAGUAUUUAGUAA | 0.521 ± 0.032 | 0.0319 ± 0.0057
UCCACCAUCAGCUUGCAUAGUAUUUAGUAA | 0.68 ± 0.029 | 0.0248 ± 0.0047
UGGACCUACAGGAAGCAUAGUAUUUAGUUA | 0.994 ± 0.094 | 0.00926 ± 0.0024
UCCUGCAACAGCUUCCAUAGUAUUUAGUUA | 0.0524 ± 0.015 | 
UCGACUACAGCUUGCAUAGUAUUUAGUUA | 1.3 ± 0.049 | 0.0713 ± 0.012
UCCACCUACAGCAUGCAUAGUAUUUAGUUA | 0.977 ± 0.054 | 0.0309 ± 0.0079
UGGAGCUACACCUUGCAUAGUAUUUAGUUA | 1.12 ± 0.051 | 0.0597 ± 0.0097
UCCACCUAGAGCUUGCAUAGUUUUUAGUUA | 0.22 ± 0.03 | 0.0119 ± 0.0015
AGGACCUACACUUGCAUAGUAUUUAGUUA | 1.15 ± 0.043 | 0.0736 ± 0.016
UCCUGGAACAGCUUGCAUAGUAUUUAGUAA | 0.685 ± 0.046 | 0.0337 ± 0.0083
UCCUGGAUCAGCUUGGAUAGUAUUAAGUUA | 0.258 ± 0.033 | 0.0129 ± 0.0046
UCCACCUACAGACUUGCAUAGUAUUUAGUUA | 0.606 ± 0.06 | 0.0272 ± 0.0043
UCCUCCUCCAGCUUGCAUAGUAUUUAGUUA | 1.12 ± 0.027 | 0.0546 ± 0.0092
UCGACCUACAGCUUGCGAUAGUAUUUAGUUA | 0.0797 ± 0.02 | 
UCCUCCUACAGCUAGCAUAGUAUUUAGUUA | 0.838 ± 0.03 | 0.016 ± 0.0034
UGCACCUACAGCUAGCAUAGUAUUUAGUUA | 1.22 ± 0.097 | 0.0194 ± 0.0043
UGGACCUUCAGGUUGCAUAGUAUUUAGUUA | 1.14 ± 0.099 | 0.0476 ± 0.01
AGGACCAACAGCUUGCAUAGUAUUUAGAAA | 0.624 ± 0.071 | 0.033 ± 0.012
UCCUGGAUGUGCUUGGAUAGUAUAUAGUUA | 0.0799 ± 0.017 | 0.0106 ± 0.0049
